Molecules are shown by their SMILES. Activity calls are given as the source filed them. Unless noted, how the calls were made is not given here.

14 compounds from PubChem BioAssay can be followed below.

Test [1] concerns Wnt5a (protein binding on small-molecule microarray). The test can be described thus: small molecules binding Wnt5a protein – biophysical, small-molecule microarray, 635/667 nm fluorescence, primary screen (AID 1142).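 Further: fluorescence read at 667 nm with signal to noise per printed feature.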 The note with it: 635 nm fluorescence, higher = more signal.
Test [2] can be described thus: ATP-based viability of Huh7 replicon cells – cell-based, CellTiter-Glo luminescence, basal, 48 h, cytotoxicity control for HCV replication inhibitor project, primary screen (AID 1143).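 Further: Huh7 hepatoma cells carrying a hepatitis C replication reporter with no stimulus; test concentration not given here.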 The note with it: higher = more signal, called active from +8 up or from −8 down.
A short description of test [3]: Pseudomonas biofilm growth suppression – PAO1 strain, BacTiter-Glo luminescence, LB-PBS, primary screen (AID 1144). The note with it: P. aeruginosa PAO1 biofilm, 12 h, higher = more signal.
Test [4] is described as follows: basal CRE-LacZ reporter activity in PC12 – cell-based, unstimulated, primary screen (AID 1145). The note with it: no forskolin, luminescence, 4.5 h, higher = more signal, called active from +8 up or from −8 down.
Test [5] is described as follows: forskolin-driven CRE-LacZ activity in PC12 – cell-based, CRE-LacZ reporter, forskolin-stimulated, primary screen (AID 1146).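 Further: PC12 cells with 6xCRE LacZ reporter stimulated by forskolin 10 µM; beta-galactosidase reporter signal reflecting CREB driven transcription.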 The note with it: luminescence, 4.5 h, higher = more signal, called active from +8 up or from −8 down.
Test [6] has as its target Streptavidin (Streptomyces avidinii) (UniProt P22629). The test can be described thus: compounds binding control protein streptavidin – biophysical, small-molecule microarray, 635/667 nm fluorescence, artefact control for SMM compound annotation, primary screen (AID 1147).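 Further: signal reflects streptavidin binding to arrayed compounds as a control protein.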 The note with it: higher = more signal.
Test [7] in a line: probe aInhba binding on compound microarray – biochemical, small-molecule microarray, 635/667 nm fluorescence, primary screen (AID 1148).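 Further: score merges 667nm spot fluorescence with signal-to-noise for antibody binding to printed compounds.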 The note with it: higher = more signal.
Test [8] deals with Torsin-1A (Homo sapiens) (UniProt O14656). Put plainly: TOR1A wild-type binding on microarray – cell lysate, small-molecule microarray, lysate, 635/667 nm, primary screen (AID 1149). The note with it: COS7 hTOR1A-WT lysate, 635 nm fluorescence, higher = more signal.
Test [9] shares this target. Put plainly: torsin A mutant lysate binding on microarrays – cell lysate, small-molecule microarray, COS7 lysate, 635/667 nm fluorescence, primary screen (AID 1150).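 Further: score pools 667 nm emission and signal to noise measuring lysate protein binding.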 The note with it: COS7 hTOR1A mutant lysate, 635 nm fluorescence, higher = more signal.
Test [10] relates to Sonic hedgehog protein (Shh). The test can be described thus: Sonic hedgehog microarray binding compounds – biochemical, small-molecule microarray, 635/667 nm fluorescence, primary screen (AID 1151).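 Further: Shh protein binding to compounds spotted on small-molecule microarray slides; score combines spot fluorescence intensity with signal-to-noise across triplicate slides.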 The note with it: 635 nm fluorescence, higher = more signal.

Chain of Streptavidin (Streptomyces avidinii) (P22629 whole entry, looked up): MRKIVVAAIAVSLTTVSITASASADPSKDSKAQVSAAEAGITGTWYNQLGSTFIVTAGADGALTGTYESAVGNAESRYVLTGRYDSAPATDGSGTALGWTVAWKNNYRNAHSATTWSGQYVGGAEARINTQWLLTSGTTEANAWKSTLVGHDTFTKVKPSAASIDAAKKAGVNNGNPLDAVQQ
Chain of Torsin-1A (Homo sapiens) (O14656 whole entry, looked up): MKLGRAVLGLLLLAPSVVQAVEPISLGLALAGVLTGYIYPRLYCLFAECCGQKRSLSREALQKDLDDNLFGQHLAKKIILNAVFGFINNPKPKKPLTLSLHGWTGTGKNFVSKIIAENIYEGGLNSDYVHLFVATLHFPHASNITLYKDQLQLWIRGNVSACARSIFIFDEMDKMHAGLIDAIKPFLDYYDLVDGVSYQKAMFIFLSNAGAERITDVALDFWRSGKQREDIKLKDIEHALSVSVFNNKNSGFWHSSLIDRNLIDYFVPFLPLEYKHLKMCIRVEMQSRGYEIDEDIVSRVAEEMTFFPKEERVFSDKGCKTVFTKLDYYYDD

Regarding `COc1ccccc1CN1C(=O)c2ccccc2[C@](Cc2ccccc2I)(C(=O)NCC(C)C)[C@@H]1c1ccc(CO)cc1`, the composite z-score in test [1] was 0.0108; in test [6], -0.738; in [7] it was 0.126; with Torsin-1A (Homo sapiens) [8], -0.0986; with Torsin-1A (Homo sapiens) [9] it was -0.61; in test [10], 0.034. Besides, the z-score was -2.13 (inactive) in test [2], 0.584 (inactive) in test [3], 0.0279 (inactive) in test [4] and -0.542 (inactive) in test [5].

For the compound `N#Cc1ccc(NN2C(C(O)C3CC=CCC3)C=CC3C(=O)N(c4ccccc4)C(=O)C32)cc1` (stereo not given), the composite z-score is 0.223 in test [1]; 0.126 in test [6]; -0.0131 in test [7]; -0.694 in the test with Torsin-1A (Homo sapiens) [8]; 0.202 with Torsin-1A (Homo sapiens) [9]; 2.08 in [10]. The z-score in [2] was 0.595 (inactive); in [3], -1.34 (inactive); in test [4], 0.629 (inactive); in [5] it was 0.516 (inactive).

On to `O=C(O)[C@H](Cc1ccccc1)n1cc(C2(O)CCCCC2)nn1`, for which the composite z-score in test [1] was 0.0358; in [6] it was -0.338; in test [7] it was -0.0221; with Torsin-1A (Homo sapiens) [8], 0.221; in the test with Torsin-1A (Homo sapiens) [9], 0.327; in test [10] it was -0.0164. The z-score is 0.316 (inactive) in [2], 0.552 (inactive) in [3], 0.367 (inactive) in test [4] and 0.317 (inactive) in test [5].

Consider `Cc1ccc(S[C@]2(C(=O)NCC(F)(F)F)CC(=O)N(Cc3ccccc3C(F)(F)F)[C@@H]2c2ccc(CO)cc2)cc1`, for which the composite z-score in test [1] is -0.186; in test [6], -1; in test [7], -0.179; with Torsin-1A (Homo sapiens) [8], -1.23; in the test with Torsin-1A (Homo sapiens) [9] it was 0.0748; in [10], -0.972. In addition, the z-score in test [2] was 0.518 (inactive); in test [3] it was 0.0205 (inactive); in [4], -0.349 (inactive); in test [5] it was -0.163 (inactive).

For the compound `CC(C)C[C@@H]1NC(=O)[C@@H]2C[C@H](C(=O)NCCCCCCNC(=O)CS)[C@H](c3cccc(OCCO)c3)N2C1=O`, the composite z-score is 0.971 in test [1]; 1.22 in test [6]; 0.159 in test [7]; 1.15 with Torsin-1A (Homo sapiens) [8]; 1.18 in the test with Torsin-1A (Homo sapiens) [9]; 2.38 in [10]. Also, the z-score was 0.0734 (inactive) in test [2], -0.253 (inactive) in [3], 0.688 (inactive) in test [4] and 0.0025 (inactive) in test [5].

With `COC(=O)[C@@]1(Cc2ccccc2)[C@H]2c3cc(C(=O)N(C)C)n(CCO)c3C[C@H]2CN1C(=O)c1ccccc1`, the composite z-score in test [1] is 0.518; in test [6] it was 2.16; in test [7], 0.329; in the test with Torsin-1A (Homo sapiens) [8] it was -0.212; in the test with Torsin-1A (Homo sapiens) [9], 0.133; in test [10], -0.611. The z-score in test [2] was 0.254 (inactive); in test [3] it was 0.409 (inactive); in test [4], 0.583 (inactive); in test [5], -0.609 (inactive).

In the case of `C=C(COC)/C(=C/C[C@@H](OC(C)=O)c1ccccc1OCCO)c1cnc2ccccc2c1`, the composite z-score in [1] was 0.3; in [6] it was 0.219; in [7], -0.0087; with Torsin-1A (Homo sapiens) [8], 2.53; with Torsin-1A (Homo sapiens) [9], 2.34; in [10], 2.29. The z-score is -2.52 (inactive) in test [2], 0.514 (inactive) in test [3], 8.98 (active) in test [4] and 0.879 (inactive) in test [5].

As for `CN(C)CCCC[C@@H]1NC(=O)[C@@H]2C[C@H](C(=O)NCCCCCCNC(=O)CS)[C@H](c3ccc(O)cc3)N2C1=O`, the composite z-score was 0.412 in [1]; -0.406 in [6]; 0.257 in [7]; 0.71 in the test with Torsin-1A (Homo sapiens) [8]; 0.702 with Torsin-1A (Homo sapiens) [9]; 1.62 in test [10]. Moreover, the z-score in [2] was -0.211 (inactive); in test [3], -0.525 (inactive); in test [4], 0.549 (inactive); in test [5], 0.375 (inactive).

Take `COc1ccc(C(=O)Nc2cccc(CN3C(=O)[C@]4(O[C@H](CC(=O)N5Cc6ccccc6C[C@H]5CO)[C@@H]([Si](C)(C)c5ccc(OC)cc5)[C@@H]4C)c4ccccc43)c2)cc1`: the composite z-score was 0.711 in test [1]; -0.266 in [6]; 0.114 in test [7]; 0.671 with Torsin-1A (Homo sapiens) [8]; 0.701 with Torsin-1A (Homo sapiens) [9]; 2.19 in test [10]. Further, the z-score in [2] was -3.89 (inactive); in test [3], 0.269 (inactive); in [4], -1.07 (inactive); in test [5], -0.442 (inactive).

Regarding `NC(=O)N1C(=O)C2C(C1=O)C1C=C(CCCO)C2C(c2ccc(CN3CCCC3)cc2)N1Cc1sc2ccccc2c1Cl` (stereo not given), the composite z-score in test [1] is -0.24; in test [6], 0.558; in test [7], -0.268; in the test with Torsin-1A (Homo sapiens) [8], -0.174; with Torsin-1A (Homo sapiens) [9] it was 0.823; in test [10], 0.287. Moreover, the z-score in test [2] was -3.46 (inactive); in test [3] it was 0.386 (inactive); in test [4], -0.0602 (inactive); in test [5], -1.08 (inactive).

For `COCCOC(=O)N1C(=O)[C@@]2(c3cc(C#CCCO)ccc31)[C@H](c1ccccc1OCCO)N1[C@H](c3ccccc3)[C@H](c3ccccc3)OC(=O)[C@H]1[C@@H]2C(N)=O`, the composite z-score is 0.536 in test [1]; 0.508 in test [6]; -0.226 in test [7]; -0.0615 with Torsin-1A (Homo sapiens) [8]; 0.172 in the test with Torsin-1A (Homo sapiens) [9]; 1.97 in test [10]. The z-score in [2] was -4.33 (inactive); in test [3], -0.441 (inactive); in test [4] it was 0.0653 (inactive); in [5] it was 18.6 (active).

Consider `C=CCOC(=O)[C@H]1[C@@H]2C(=O)O[C@@H](c3ccccc3)[C@@H](c3ccccc3)N2[C@@H](c2ccc(OCCOC(=O)[C@H]3C[C@H]4C(=O)N[C@@H](CC(C)C)C(=O)N4[C@H]3c3ccc(O)cc3)cc2)[C@]12C(=O)Nc1ccccc12`, for which the composite z-score was found to be 0.809 in [1]; 0.137 in test [6]; 0.0544 in test [7]; 0.739 in the test with Torsin-1A (Homo sapiens) [8]; 1.18 with Torsin-1A (Homo sapiens) [9]; 2.06 in test [10]. Besides, the z-score in test [2] is -0.351 (inactive); in [3] it was -1.22 (inactive); in test [4], -0.26 (inactive); in test [5], 0.146 (inactive).

Consider `C=C(CCCC)/C(=C/C[C@H](OC(=O)c1ccncc1)c1cccc(OCCO)c1)c1cnc2ccccc2c1`, for which the composite z-score in test [1] worked out at 0.24; in test [6], 0.905; in test [7], 0.0155; with Torsin-1A (Homo sapiens) [8] it was 0.947; in the test with Torsin-1A (Homo sapiens) [9], 0.706; in [10], 1.78. Also, the z-score in test [2] is -1.58 (inactive); in test [3], 0.124 (inactive); in test [4], 2.6 (inactive); in test [5], 0.256 (inactive).

With `O=C1O[C@@H](c2ccccc2)[C@@H](c2ccccc2)N2[C@@H](c3ccc(OCCO)cc3)[C@]3(C(=O)Nc4ccc(C#CC5(O)CCCCCC5)cc43)[C@@H](C(=O)Nc3nc4ccccc4s3)[C@H]12`, the composite z-score was determined as 0.41 in test [1]; 1.44 in [6]; 0.0945 in test [7]; 1.14 with Torsin-1A (Homo sapiens) [8]; 0.985 with Torsin-1A (Homo sapiens) [9]; 1.11 in test [10]. In addition, the z-score in test [2] was -1.6 (inactive); in test [3], -0.213 (inactive); in [4], 0.685 (inactive); in [5], -0.0048 (inactive).
